Bioassay records deposited in PubChem by National Center for Advancing Translational Sciences (NCATS).
L3MBTL1 block – blocks human L3MBTL1. Q9Y468. AlphaScreen L3MBTL1–H3K9me1 peptide binding. Potency, µM (series often up to 57.1 µM), for the others: at the top dose activity, negative = inhibition, most hits filed as inhibitors. actives 0.66% (n = 230,000). AID 485360; also: potency is read from the fitted curve at half-maximal effect; % is scaled to controls: 0 for no effect and ±100 for the full control effect; nearly all actives have a fitted effect of over 60% in size
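AlphaScreen proximity signal between nickel-chelate acceptor and streptavidin donor beads (final 10 ug/mL) reports binding of 50 nM L3MBTL1 to 75 nM biotin-H3 K9me1 peptide; complex incubated with compounds 30 min at room temperature; cefsulodin titration as control.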
HP1b binding inh – inhibitors of HP1-beta chromodomain binding to methylated histone tails; P83916; AlphaScreen HP1-beta / biotin-H3K9me3 peptide binding; Potency, µM (titrated, usually from 114 µM), for the others: top-dose activity change, negative = inhibition, hits mostly inhibitors; actives 0.56% (n = 390,000); AID 540317; also: potency is read from the fitted curve at half-maximal effect; nearly all actives have a fitted effect of over 70% in size
Target sequence (P83916 whole entry, looked up): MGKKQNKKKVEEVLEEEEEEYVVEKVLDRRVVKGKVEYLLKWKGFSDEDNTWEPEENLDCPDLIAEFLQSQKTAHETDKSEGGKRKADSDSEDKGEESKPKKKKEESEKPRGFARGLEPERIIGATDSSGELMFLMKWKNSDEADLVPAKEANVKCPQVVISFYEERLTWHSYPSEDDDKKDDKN
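Compound inhibition of the preformed complex between 50 nM HP1-beta and 50 nM biotinylated H3K9me3 peptide was read by AlphaScreen. Buffer was PBS pH 7.4 with 0.01% Tween-20. Incubations ran 30 min at room temperature, with 10 ug/mL donor/acceptor beads.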
JMJD2A Tudor inh – inhibitors of human JMJD2A Tudor domain | AlphaScreen JMJD2A-Tudor / H3K4me3 peptide binding | Potency, µM (highest dose often 114 µM), for inactives: top-dose activity change, negative = inhibition, usual class: inhibitors | actives 4.4% (n = 390,000) | AID 504339; also: potency is read from the fitted curve at half-maximal effect; % is scaled to controls: 0 for no effect and ±100 for the full control effect; nearly all actives have a fitted effect of over 50% in size
BAZ2B inh – inhibitors of human BAZ2B bromodomain. Q9UIF8. AlphaScreen BAZ2B-H3K14Ac peptide displacement. Potency, µM (titrated, usually from 114 µM), for inactives: top-dose activity change, negative = inhibition, usual class: inhibitors. actives 4.4% (n = 360,000); also: potency is read from the fitted curve at half-maximal effect; % is scaled to controls: 0 for no effect and ±100 for the full control effect; nearly all actives have a fitted effect of over 60% in size
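Multi-concentration screen (max 110 uM) measuring displacement of acetylated histone H3 peptide from BAZ2B by AlphaScreen, using 50 nM protein, 50 nM peptide and 10 ug/mL streptavidin donor plus Ni-chelate acceptor beads.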
G9a inh – inhibitors of human histone lysine methyltransferase G9a; Potency, µM (top dose mostly 102 µM), for inactives: at the highest dose activity, negative = inhibition, most hits filed as inhibitors; AID 504332; actives 8.8% (n = 350,000); Q96KQ7; G9a H3K9 monomethylation, AlphaScreen, 2 h; also: potency is read from the fitted curve at half-maximal effect; % is scaled to controls: 0 for no effect and ±100 for the full control effect; nearly all actives have a fitted effect of over 75% in size
Target sequence (Q96KQ7 913-1193 limits assumed): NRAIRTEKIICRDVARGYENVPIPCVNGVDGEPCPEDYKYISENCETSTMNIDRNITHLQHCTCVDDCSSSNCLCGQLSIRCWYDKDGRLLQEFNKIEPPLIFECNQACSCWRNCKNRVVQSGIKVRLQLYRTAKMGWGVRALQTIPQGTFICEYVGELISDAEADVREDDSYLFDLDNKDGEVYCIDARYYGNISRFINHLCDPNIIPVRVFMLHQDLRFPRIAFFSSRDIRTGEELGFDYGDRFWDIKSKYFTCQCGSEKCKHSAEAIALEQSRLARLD
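AlphaScreen read-out: biotin-H3K9 peptide (500 nM) methylation by 20 nM enzyme with 20 uM SAM, 2 h at room temperature after 15 min compound preincubation; anti-monomethyl H3K9 antibody plus donor/acceptor beads, 10 min dark.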
PI5P4K alpha inh – blocks human PI5P4K alpha kinase activity | P48426 | PI5P4Kalpha enzyme, ADP-Glo luminescence, 60 min; hits give low values | max response, % | actives 1.2% (n = 330,000); active = max response of -50% or lower; inconclusive = between -30% and -50%; inactive = -30% or higher; also: value at the top dose of about 77 µM; % is scaled to controls: 0 for no effect and ±100 for the full control effect
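qHTS, 1536-well: enzyme/substrate mix, compound by pin tool, 5 microM ATP final; RT 60 min; ADP-Glo reagents 1 (45 min) then 2 (30 min); luminescence.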
Active calls of the source: *; ! = repeats disagree; [ ] = dose if it differs, or a comment. A selection: hits, their analogues and other compounds. The true share with any hit is near 11%. Unless noted, calls follow the shape of the dose curve; as a rule, active = well fitted inhibition curve with a large enough effect; inconclusive = small, poorly fitted or top-dose-only effect; inactive = no such curve, though single readings can be large or run the other way.

How did O=C(Cn1cc(S(=O)(=O)N2CCN(c3ccccc3F)CC2)c2ccccc2c1=O)Nc1cccc(C(F)(F)F)c1 do in these assays?
HP1b binding inh: 21%; JMJD2A Tudor inh: -13%; BAZ2B inh: -11%; G9a inh: -22%[59 µM]

How did COc1ccc(N=C2NC(=O)/C(=C\c3ccco3)S2)cc1 do in these assays?
HP1b binding inh: inconclusive; JMJD2A Tudor inh: inconclusive; BAZ2B inh: 28µM*; G9a inh: inconclusive; PI5P4K alpha inh: -59*

What do the screens show for `CC(C)(C)C1CCc2onc(C(=O)Nc3sc4c(c3C(N)=O)CCCC4)c2C1` (stereo unspecified)?
HP1b binding inh: inconclusive; JMJD2A Tudor inh: -25%; BAZ2B inh: 0%; G9a inh: 3.2µM*

What do the screens show for `CC(=O)Oc1ccc(C(=O)COC(=O)CNC(=O)COc2ccccc2C)cc1`?
HP1b binding inh: 10%[57 µM]; JMJD2A Tudor inh: -5%[57.1 µM]

How did Cc1ccc(NC(=O)CCC(=O)c2cccs2)nc1 do in these assays?
L3MBTL1 block: inconclusive; HP1b binding inh: 4%; JMJD2A Tudor inh: inconclusive; BAZ2B inh: inconclusive; G9a inh: 45µM*; PI5P4K alpha inh: inconclusive

How did O=C1c2cc(S(=O)(=O)NCCO)ccc2-c2ccc(S(=O)(=O)NCCO)cc21 do in these assays?
L3MBTL1 block: -2%; HP1b binding inh: -38%; JMJD2A Tudor inh: -24%; BAZ2B inh: -19%; G9a inh: -17%; PI5P4K alpha inh: -1

Results for COCCOC(=O)C1=C(C)NC(=O)NC1c1ccc(-c2ccc(F)cc2)o1 (stereo unspecified) ?
L3MBTL1 block: -8%; HP1b binding inh: -11%; JMJD2A Tudor inh: -35%; BAZ2B inh: -32%; G9a inh: 50µM*; PI5P4K alpha inh: -29

What do the screens show for `COc1ccccc1N1C(=O)c2cccc3c(N(C)CCO)ccc(c23)C1=O`?
L3MBTL1 block: -3%; HP1b binding inh: 61%; JMJD2A Tudor inh: 12%; BAZ2B inh: 4%; G9a inh: 11%; PI5P4K alpha inh: -4

Results for Clc1ccc(C2=C3CCCCn4c(-c5ccccc5)c[n+](c43)C2)cc1 ?
L3MBTL1 block: -27%; HP1b binding inh: 2%; JMJD2A Tudor inh: inconclusive; BAZ2B inh: 50µM*; G9a inh: 14µM*; PI5P4K alpha inh: inconclusive

How did COc1cccc(COCCN2CCN(S(=O)(=O)c3ccccc3)CCC2=O)c1 do in these assays?
HP1b binding inh: 20%; JMJD2A Tudor inh: -5%

What do the screens show for `COc1ccc2c([N+](=O)[O-])c(N3CCOCC3)[nH]c2c1`?
PI5P4K alpha inh: -1

How did COc1ccc(N=C2SCC(c3ccccc3)=NN2C)cc1 do in these assays?
L3MBTL1 block: -8%; HP1b binding inh: 27%; JMJD2A Tudor inh: -11%; BAZ2B inh: -11%; G9a inh: 37%; PI5P4K alpha inh: 4

How did CC1=NN(C(N)=S)C(=O)C1N=Nc1ccc([N+](=O)[O-])cc1 (stereo unspecified) do in these assays?
HP1b binding inh: inconclusive; JMJD2A Tudor inh: inconclusive; BAZ2B inh: -34%; G9a inh: 79µM*; PI5P4K alpha inh: -23

How did O=C(Nc1ccccc1)Nc1ccc(Cl)c(S(=O)(=O)N2CCOCC2)c1 do in these assays?
L3MBTL1 block: 5%; HP1b binding inh: 42%; JMJD2A Tudor inh: -14%; BAZ2B inh: -4%; G9a inh: -6%; PI5P4K alpha inh: -1

Results for CC[C@]1(C(=O)OC)[C@H]2C(=O)N(Cc3ccccc3)C(=O)[C@H]2[C@H]2CN=C(SCC3CC3)N21 ?
L3MBTL1 block: 31%; HP1b binding inh: 19%; JMJD2A Tudor inh: 79µM*; PI5P4K alpha inh: 6

What do the screens show for `O=C(Nc1nnc(C2=COCCO2)o1)c1cccc(Br)c1`?
HP1b binding inh: 35%; JMJD2A Tudor inh: -3%; BAZ2B inh: 71µM*; G9a inh: 45%; PI5P4K alpha inh: -6

What do the screens show for `Cc1csc(Nc2ccccc2C(F)(F)F)n1`?
L3MBTL1 block: 0%; HP1b binding inh: 6%; JMJD2A Tudor inh: 1%; BAZ2B inh: inconclusive; G9a inh: 24%[0.0925 µM]; PI5P4K alpha inh: 2

What do the screens show for `O=C1C(c2[nH]c3ccc(S(=O)(=O)O)cc3c2O)=Nc2ccc(S(=O)(=O)O)cc21`?
G9a inh: 18µM*
